Source: PubChem (National Center for Advancing Translational Sciences (NCATS))
TDP1 inh: TDP1 (human) enzyme inhibition | Q9NUW8 | recombinant TDP1, AlphaScreen DNA substrate cleavage | Potency, µM (highest dose often 130 µM), most hits filed as inhibitors | 0.28% of 350,000 active; further: nearly all actives have a fitted effect of over 40% in size
Target sequence (Q9NUW8 whole entry, looked up): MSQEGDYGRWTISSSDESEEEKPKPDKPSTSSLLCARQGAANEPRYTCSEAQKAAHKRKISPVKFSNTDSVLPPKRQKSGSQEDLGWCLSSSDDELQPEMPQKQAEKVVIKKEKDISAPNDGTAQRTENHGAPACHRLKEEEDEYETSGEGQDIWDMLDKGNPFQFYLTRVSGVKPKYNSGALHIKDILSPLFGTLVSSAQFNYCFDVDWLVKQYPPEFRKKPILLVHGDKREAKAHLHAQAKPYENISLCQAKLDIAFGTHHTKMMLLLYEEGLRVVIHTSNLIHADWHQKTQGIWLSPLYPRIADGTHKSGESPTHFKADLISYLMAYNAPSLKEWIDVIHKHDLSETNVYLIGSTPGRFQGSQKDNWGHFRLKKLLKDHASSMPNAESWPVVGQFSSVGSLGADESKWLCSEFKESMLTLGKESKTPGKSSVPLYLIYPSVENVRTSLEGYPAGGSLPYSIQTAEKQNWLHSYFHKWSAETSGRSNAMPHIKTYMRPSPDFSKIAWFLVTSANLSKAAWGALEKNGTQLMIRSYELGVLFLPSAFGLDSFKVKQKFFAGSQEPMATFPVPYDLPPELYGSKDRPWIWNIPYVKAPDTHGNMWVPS
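Tdp1 1 nM final; 15 min RT w/ cpd; substrate 15 nM, 5 min; beads 10 ug/ml, 10 min; AlphaScreen read. Neg ctrl: no enzyme.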
HepG2 tox: counter-screen for TGF-b inhibitors: cytotoxicity in HepG2 cells; Potency, µM (top dose mostly 46.1 µM), most hits filed as cytotoxic; HepG2 CAGA-GFP viability, ATP luminescence, 18 h; 0.76% of 410,000 active
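HepG2 CAGA-GFP cells (1000/well, DMEM with 1% FBS) received compound, then TGF-beta at 500 pg/mL final, and were incubated 18 hours at 37 degrees C. Viability was read by CellTiter-Glo luminescence. Media-only wells were set as complete cell-killing and DMSO as no toxicity.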
IL1B secr inh: inflammasome signaling inhibition, IL-1 beta readout; THP-1 LPS/ATP IL-1B secretion, AlphaLISA, 16 h; stronger effect = lower value; activity change, % at 57.5 µM; 4.7% of 360,000 active; in the data active means activity change below about -50%; inconclusive means mostly about -30% to -49%
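THP-1 cells pretreated 1 hr with compounds (up to 57.5 uM final), then stimulated with LPS (250 ng/mL final) plus ATP (1.25 mM final); secreted IL-1B measured by AlphaLISA after 16 hr, decreased signal indicating inhibition.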
TDP1 cell noCPT: qHTS for Inhibitors of human tyrosyl-DNA phosphodiesterase 1 (TDP1): qHTS in cells in absence of CPT. DT40 Tdp1-/- hTDP1 cells, no CPT, ATP luminescence, 48 h. Potency, µM (titrated, usually from 46.2 µM), actives largely listed as inhibitors. 15% of 420,000 active; further: nearly all actives have a fitted effect of over 55% in size
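Luminescent ATP content (CellTiter-Glo) served as the growth readout. Knockout chicken DT40 cells expressing human TDP1 were exposed to compounds without camptothecin for a minimum 48 hr at 37 °C.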
TGFb inhibitor: blocks TGF-b signaling; 1.2% of 410,000 active; Potency, µM (series often up to 46.1 µM), usual class: inhibitors; HepG2 CAGA-GFP TGF-b/SMAD3 reporter, GFP fluorescence, 18 h; TGF-beta stimulated, 500 pg/mL final; further: nearly all actives have a fitted effect of over 65% in size
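HEPG2 CAGA-GFP reporter cells (1000/well, DMEM with 1% FBS) received compounds, then recombinant TGF-beta at 500 pg/mL final for 18 hours at 37 degrees C. Per-cell GFP summed per well was normalised to unstimulated and stimulated DMSO controls before curve fitting.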
TDP1 cell CPT: DT40-hTDP1 cell growth loss with CPT; Potency, µM (highest dose often 46.2 µM), hits mostly inhibitors; AID 686979; 12% of 420,000 active; chicken DT40 Tdp1-/-;hTDP1 cells + 20 nM CPT, ATP luminescence, 48 h; further: nearly all actives have a fitted effect of over 55% in size
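Chicken DT40 Tdp1-/- cells complemented with human TDP1, 400 cells/well, exposed to compounds plus 20 nM camptothecin for at least 48 h at 37 C; viability read as ATP content by CellTiter-Glo luminescence.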
Hits are given with their value; – = inactive; ? = inconclusive; · = no result given; ! = not confirmed by another sample; [ ] = remark or other dose. In the library only some 19% were active in any assay of this set; here they are far more common. Unless noted, the call rests on the fitted dose curve; in most records, active means well fitted curve in the direction sought with a large enough effect; inconclusive means small, poorly fitted or top-dose-only effect, or another doubt; inactive means no such curve, though single readings can be large; an effect the other way counts as inactive or inconclusive.

SMILES	TDP1 inh	HepG2 tox	IL1B secr inh	TDP1 cell noCPT	TGFb inhibitor	TDP1 cell CPT
Cc1nc(SCC(=O)Nc2cc(C(N)=O)cc(C(N)=O)c2)c2c(C)c(C)sc2n1	10µM	–	–	–	–	–
CC1(C)Cc2c(sc(NC(=O)c3ccc(C(=O)c4ccccc4)cc3)c2C(N)=O)C(C)(C)N1	–	17.8µM	-102.2	?	?	?
Cc1ccc(P(=O)(c2ccc(C)cc2)[C@@H](NC(c2ccccc2)c2ccccc2)c2ccccc2)cc1	·	·	–	13µM	·	18µM
Cc1ccc(C2C3=C(CCCC3=O)N=C3c4ccccc4C(=O)C32)cc1 (stereo not drawn)	–	–	-68	?	–	–
CCCCOc1ncnc2c1[nH]c1ccc(F)cc12	–	–	?	8.2µM	–	9.2µM
O=C(Nc1sc2c(c1C(=O)Nc1ccccc1Cl)CCCC2)c1ccccc1F	·	–	·	–	–	–
CCOC(=O)c1cnn(-c2ccccc2)c1-c1ccncc1	·	–	–	–	–	?
CCOc1cc(-c2ccc(OC(=O)c3ccc(C)cc3)c(OC)c2)cc(=O)c2c(C)oc(C)c12	–	–	·	5.2µM	?	5.8µM
CCCCN(CCCC)C(=O)c1cc2ccccc2c(=O)o1	–	–	–	16µM	–	?
CCCn1c(=O)c2sccc2n2c(CCCC(=O)NCCOC)nnc12	–	–	·	–	–	–
CCOC(=O)c1c(C)oc2ccc(OCc3cc(C(=O)OC)oc3C)cc12	–	–	–	13µM	–	18µM
CC(=O)N1c2ccc(S(=O)(=O)N3CCCCC3)cc2CC1C(=O)Nc1ccc(C)cc1 (stereo not drawn)	–	–	–	?	–	?
CCCNc1c(N)n(-c2ccccc2)c(=O)[nH]c1=O	–	–	–	16.4µM	–	?
COc1ccc(-c2nc3c4ccccc4ccn3c2CN2CCOCC2)cc1OC	·	–	?	?	?	15µM
COC(=O)c1ccc(Cl)cc1NC(=O)NCc1c(-n2cccc2)sc2c1CCCC2	–	–	·	?	–	?
N#Cc1ccc(CN2CC3(CCN(C(=O)c4cc(C(F)(F)F)cc(C(F)(F)F)c4)CC3)C2)cc1	·	·	·	10.3µM	·	20.6µM
COC(=O)NNC(=O)c1ccc(Cl)cc1Cl	–	–	–	–	–	–
COc1cccc(NC(=O)Cn2c(=O)n(CCCCC(=O)NCCc3ccccc3)c(=O)c3ccccc32)c1	–	–	·	?	–	?
O=C(CCS(=O)(=O)c1cc(Br)cc2c1N(C(=O)C1CC1)CC2)N1CCN(c2cccc(Cl)c2)CC1	–	–	·	–	?	–
CC1CCc2[nH]c3ccc(C(=O)N(C)CC(=O)Nc4ccccc4Cl)cc3c2C1 (stereo not drawn)	–[0.505 µM]	–	–	15µM	–	?
Cc1nnc(N2CCCC(C(=O)Nc3cc(F)ccc3F)C2)c2nn(-c3ccccc3)c(C)c12 (stereo not drawn)	–	–	–	23.1µM	?	13µM
COc1ccc(Nc2oc(-c3ccc(COc4cccc(C)c4)o3)nc2C#N)cc1	–	–	·	?	–	?
CCOC(=O)c1c(NC(=O)COc2ccc(OC)cc2)sc(C(=O)N(CC)CC)c1C	–	–	·	7.3µM	·	?
CC(=O)c1ccc(Nc2cc(C)nc3nc(Cc4ccc(Cl)cc4)nn23)cc1	–	–	·	–	–	?
CC1NC(C)(C)Cc2c1ccc1ccccc21 (stereo not drawn)	–	–	–	–	–	–
SMILES	TDP1 inh	HepG2 tox	IL1B secr inh	TDP1 cell noCPT	TGFb inhibitor	TDP1 cell CPT
O=C(O)CCCN1C(=O)c2cccc3cccc(c23)C1=O	·	–	–	–	–	–
COc1ccc(CC(=O)Nc2c(C(=O)N3CCN(c4ccccc4OC)CC3)oc3ccccc23)cc1OC	–	–	–	23µM	–	?
Cc1ccc(C(=O)Nc2c(-c3ccccc3)nc3ccccn23)cc1C	–	–	·	?	–	–
Cc1[nH]c(=O)nc(NN=Cc2ccc(Cl)cc2)c1C(=O)Nc1ccc(Cl)cc1	·	–	–	?	–	–
C=CCNc1nc(NCCCN2CCCC2=O)c2sc(-c3ccccc3)cc2n1	·	–	·	20.6µM	?	18.4µM
CCCCC1CC2=C(C(=O)OC(C)(C)O2)C(c2cccc3ccccc23)O1 (stereo not drawn)	·	–	–	23.1µM	?	?
COc1ccc(C(C)(O)c2nc(-c3ccncc3)cs2)cc1 (stereo not drawn)	·	–	–	5.8µM	–	5.8µM
CCOc1cc(CNc2ncc(-c3ccc(OC)cc3)n2C)ccc1O	–	–	–	18µM	–	?
Cc1ccc(/C=N/NC(=O)CSc2nnc(-c3ccc(Cl)cc3)n2-c2ccccc2)o1	–	–	–	?	–	?
O=C(N/N=C/c1cccs1)c1cc(-c2ccncc2)nc2ccccc12	–	–	–	0.581µM	?	0.581µM
COc1ccc(-n2c(=O)c(-c3cccc(C#N)c3)nc3cnc(N4CCNCC4)nc32)cc1	·	·	·	–	·	–
COc1ccc(OC)c(S(=O)(=O)N2CCN(CC(O)COc3ccc(C#N)cc3)CC2)c1 (stereo not drawn)	–	–	–	23.1µM	?	?
CCOC(=O)N1CCC(NC(=O)c2cc(COc3ccccc3SC)on2)CC1	–	–	–	1.46µM	–	3.66µM
COc1ccc(/C=C2/Sc3ccc(C(=O)NCCN4CCCCCC4)cc3NC2=O)cc1	–	13µM	-90	3.3µM	25µM	3.7µM
O=C(NC(=S)Nc1ccccn1)c1ccccc1	·	–	–	?	–	–
CCC(CC)C(=O)N(C)c1c(C)nc2c(OCc3ccccc3OC)cccn12	·	–	–	14.6µM	–	?
COc1cc(/C=C2/C(=O)CNC2=O)ccc1O	–	–	–	–	–	–
O=C(c1ccccc1Br)N(Cc1ccco1)Cc1ccco1	–	–	·	15µM	–	13µM
Cc1ccc([N+](=O)[O-])cc1S(=O)(=O)NCCc1c(C)[nH]c2ccccc12	–	–	–	–	–	–
Cc1onc(-c2c(Cl)cccc2Cl)c1C(=O)N=C(N)N1CCCC1	–	–	–	–	–	?
